# Results published in PubChem BioAssay.
# The source made the active and inactive calls.
# How the values were obtained:
# [1] = system: PRMT1 (protein arginine N-methyltransferase 1); assay: small molecules binding arginine methyltransferase PRMT1 – biochemical, small-molecule microarray, 635 nm fluorescence, primary screen (AID 1088); settings: higher = more signal;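 note: binding of Prmt1 protein to compounds spotted on small-molecule microarray slides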
# [2] = growth effects on S. cerevisiae YJM789 – YJM789 clinical isolate, OD600, 24 h, basal, primary screen (AID 1089); settings: higher = more signal, called active from +8 up or from −8 down;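 note: growth of clinical yeast isolate S. cerevisiae YJM 789 seeded 1000 cells per well; test concentration not given here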
# [3] = S. pombe growth modifiers, basal conditions – strain 972, OD600, 24 h, no modulator, primary screen (AID 1090);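 note: basal condition with compound alone and no growth modifier present; test concentration not given here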; settings: S. pombe 972 growth, higher = more signal, called active from +8 up or from −8 down
# [4] = budding yeast growth modifiers under rapamycin – strain BY4716, OD600, 96 h, primary screen (AID 1091); note: test concentration not given here; settings: S. cerevisiae BY4716 + rapamycin, higher = more signal, called active from +8 up or from −8 down
# [5] = target: Torsin-1A-interacting protein 2 (Homo sapiens) (UniProt Q8NFQ8); assay: small molecules binding lysate-expressed LULL1 – cell lysate, human LULL1 lysate, 635/667 nm fluorescence, primary screen (AID 1092); settings: small-molecule microarray, hLULL1 lysate binding, 635 nm fluorescence; higher = more signal;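 note: probe is lysate of COS7 cells overexpressing human LULL1; score merges per-feature 667 nm fluorescence with signal-to-noise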
# [6] = optical density change of DRC41 E. coli – strain DRC41, OD650, 24 h, E. coli filamentation project, primary screen (AID 1093);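 note: MC1000 strain lacking acrAB efflux and sulA so SOS filamentation is blocked; test concentration not given here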; settings: E. coli DRC41 growth, higher = more signal, called active from +8 up or from −8 down
# [7] = probe aLefty2 binding to arrayed compounds – biochemical, biotinylated probe, 635/667 nm fluorescence, primary screen (AID 1094); settings: small-molecule microarray, higher = more signal;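 note: score merges spot fluorescence near 667 nm with spot signal-to-noise ratio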
# [8] = system: Noggin (protein binding on small-molecule microarray); assay: small molecules binding Noggin protein – biochemical, 635/667 nm fluorescence, primary screen (AID 1095); settings: 635 nm fluorescence, higher = more signal;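 note: score merges 667 nm feature fluorescence with signal to noise over triplicate slides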
# [9] = target: Neurogenic locus notch homolog protein 3 (Homo sapiens) (UniProt Q9UM47); assay: small molecules binding NOTCH3 protein – biochemical, 635/667 nm fluorescence, primary screen (AID 1096); settings: small-molecule microarray, 635 nm fluorescence, higher = more signal
# [10] = probe aEGFR binding to arrayed compounds – biochemical, biotinylated probe, 635/667 nm fluorescence, primary screen (AID 1097); settings: small-molecule microarray, higher = more signal;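 note: probe is a biotinylated anti-EGFR antibody binding compounds printed on slides; score combines fluorescence near 667 nm and signal to noise of each spot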
# Torsin-1A-interacting protein 2 (Homo sapiens), sequence (Q8NFQ8 whole entry, looked up): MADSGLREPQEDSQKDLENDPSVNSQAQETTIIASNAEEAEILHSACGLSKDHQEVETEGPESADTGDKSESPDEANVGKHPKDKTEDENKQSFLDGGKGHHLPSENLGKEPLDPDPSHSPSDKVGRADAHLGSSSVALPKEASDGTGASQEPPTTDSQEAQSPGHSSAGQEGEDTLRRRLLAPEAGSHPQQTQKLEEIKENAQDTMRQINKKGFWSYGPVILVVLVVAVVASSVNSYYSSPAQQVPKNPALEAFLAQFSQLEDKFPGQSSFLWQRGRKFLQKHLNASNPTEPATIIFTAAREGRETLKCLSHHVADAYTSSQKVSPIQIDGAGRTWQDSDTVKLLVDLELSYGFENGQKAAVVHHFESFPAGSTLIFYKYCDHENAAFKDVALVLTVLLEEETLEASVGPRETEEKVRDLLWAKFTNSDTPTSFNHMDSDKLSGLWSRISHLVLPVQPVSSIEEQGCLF
# Neurogenic locus notch homolog protein 3 (Homo sapiens), sequence (Q9UM47 whole entry, looked up): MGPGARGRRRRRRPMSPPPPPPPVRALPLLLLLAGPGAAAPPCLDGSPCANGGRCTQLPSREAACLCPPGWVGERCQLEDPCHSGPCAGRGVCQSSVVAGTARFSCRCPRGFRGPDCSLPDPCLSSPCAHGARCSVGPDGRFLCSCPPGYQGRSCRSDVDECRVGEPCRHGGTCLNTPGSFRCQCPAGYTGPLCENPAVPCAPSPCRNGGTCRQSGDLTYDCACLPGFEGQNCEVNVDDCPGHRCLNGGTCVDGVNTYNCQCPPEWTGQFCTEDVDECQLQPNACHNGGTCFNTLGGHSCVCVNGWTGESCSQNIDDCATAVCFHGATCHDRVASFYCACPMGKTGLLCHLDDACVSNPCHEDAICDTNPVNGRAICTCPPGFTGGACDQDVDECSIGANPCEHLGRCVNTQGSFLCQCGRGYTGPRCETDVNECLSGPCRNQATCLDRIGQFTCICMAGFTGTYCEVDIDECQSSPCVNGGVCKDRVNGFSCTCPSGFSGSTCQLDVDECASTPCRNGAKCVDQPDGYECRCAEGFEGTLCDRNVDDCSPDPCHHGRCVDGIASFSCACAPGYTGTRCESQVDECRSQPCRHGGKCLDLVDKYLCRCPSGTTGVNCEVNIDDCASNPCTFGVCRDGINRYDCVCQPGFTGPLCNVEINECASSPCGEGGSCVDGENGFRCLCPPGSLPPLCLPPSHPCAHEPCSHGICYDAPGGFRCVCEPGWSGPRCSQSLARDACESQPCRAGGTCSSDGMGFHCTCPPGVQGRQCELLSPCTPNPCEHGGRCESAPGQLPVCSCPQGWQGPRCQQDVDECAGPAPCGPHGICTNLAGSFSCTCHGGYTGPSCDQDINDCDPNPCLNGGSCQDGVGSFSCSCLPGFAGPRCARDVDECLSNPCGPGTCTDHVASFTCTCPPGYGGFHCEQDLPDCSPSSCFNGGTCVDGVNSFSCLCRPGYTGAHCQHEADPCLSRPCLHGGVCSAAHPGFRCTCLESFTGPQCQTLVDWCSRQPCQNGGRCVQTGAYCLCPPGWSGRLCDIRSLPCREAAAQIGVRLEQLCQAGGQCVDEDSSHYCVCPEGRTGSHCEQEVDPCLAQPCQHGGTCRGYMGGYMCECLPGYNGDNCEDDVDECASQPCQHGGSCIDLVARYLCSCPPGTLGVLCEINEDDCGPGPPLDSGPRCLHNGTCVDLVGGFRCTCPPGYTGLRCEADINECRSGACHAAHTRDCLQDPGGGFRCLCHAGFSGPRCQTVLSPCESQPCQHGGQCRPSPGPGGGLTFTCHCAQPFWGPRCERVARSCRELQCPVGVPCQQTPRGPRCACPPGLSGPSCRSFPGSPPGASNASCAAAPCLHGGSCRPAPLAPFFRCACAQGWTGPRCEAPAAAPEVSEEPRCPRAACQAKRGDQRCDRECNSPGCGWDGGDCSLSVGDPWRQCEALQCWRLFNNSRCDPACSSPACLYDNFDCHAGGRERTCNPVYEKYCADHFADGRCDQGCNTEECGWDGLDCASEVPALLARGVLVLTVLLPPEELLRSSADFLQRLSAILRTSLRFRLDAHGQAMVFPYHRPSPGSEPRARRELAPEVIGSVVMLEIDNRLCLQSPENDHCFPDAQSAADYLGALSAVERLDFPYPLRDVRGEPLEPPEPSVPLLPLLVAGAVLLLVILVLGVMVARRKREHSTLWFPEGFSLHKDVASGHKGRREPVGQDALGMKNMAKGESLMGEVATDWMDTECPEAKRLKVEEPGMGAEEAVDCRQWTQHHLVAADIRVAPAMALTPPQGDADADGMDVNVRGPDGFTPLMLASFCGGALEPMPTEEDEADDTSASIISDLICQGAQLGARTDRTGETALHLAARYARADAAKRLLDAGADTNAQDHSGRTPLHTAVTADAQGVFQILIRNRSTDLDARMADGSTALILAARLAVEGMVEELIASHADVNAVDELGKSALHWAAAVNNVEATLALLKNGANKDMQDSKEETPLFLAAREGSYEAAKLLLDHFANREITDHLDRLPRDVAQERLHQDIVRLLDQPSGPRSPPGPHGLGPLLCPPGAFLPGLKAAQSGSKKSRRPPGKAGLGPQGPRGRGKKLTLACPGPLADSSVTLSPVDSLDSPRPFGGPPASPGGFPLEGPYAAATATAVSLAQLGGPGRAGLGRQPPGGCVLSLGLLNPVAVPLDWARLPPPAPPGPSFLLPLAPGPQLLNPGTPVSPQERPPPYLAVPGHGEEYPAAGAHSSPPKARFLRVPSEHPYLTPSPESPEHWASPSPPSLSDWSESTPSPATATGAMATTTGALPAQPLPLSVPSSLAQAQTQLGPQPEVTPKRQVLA
Structure (SMILES),composite z-score [1],z-score [2],z-score [3],z-score [4],composite z-score [5],z-score [6],composite z-score [7],composite z-score [8],composite z-score [9],composite z-score [10]
CCCCCCc1nc(C2CC2)c(C)c2c1[Si](C(C)C)(C(C)C)OC2,-1.09,-2.2 (inactive),-3.58 (inactive),-1.75 (inactive),-0.492,1.69 (inactive),-0.0591,0.168,-1.26,-0.202
COCCOC(=O)N1C(=O)[C@@]2(c3cc(C#CCCO)ccc31)[C@H](c1ccc(OCCO)cc1)N1[C@H](c3ccccc3)[C@H](c3ccccc3)OC(=O)[C@H]1[C@@H]2C(=O)NC[C@H](O)c1ccccc1,1.54,1.99 (inactive),1.98 (inactive),5.45 (inactive),2.54,1.3 (inactive),-0.116,1.6,1.07,-0.0286
C#CCNC(/C=C/c1ccccc1)CO (stereo not given),0.142,1.11 (inactive),0.64 (inactive),1.24 (inactive),0.0064,-0.852 (inactive),-0.0668,0.381,0.447,-0.135
COCCOC(=O)N1C(=O)[C@@]2(c3cc(C#CC4=CCCCC4)ccc31)[C@H](C(=O)NC[C@H](O)c1ccccc1)[C@H]1C(=O)O[C@H](c3ccccc3)[C@H](c3ccccc3)N1[C@@H]2c1ccc(OCCO)cc1,1.54,2.15 (inactive),1.44 (inactive),4.41 (inactive),2.41,-0.662 (inactive),-0.003,1.85,1.13,-0.144
CC(=O)NCCCC[C@@H]1NC(=O)[C@@H]2C[C@H](C(=O)NCc3ccc(F)cc3)[C@H](c3cccc(OCCO)c3)N2C1=O,0.631,0.592 (inactive),0.16 (inactive),0.205 (inactive),2.43,0.496 (inactive),0.207,0.584,-0.515,-0.0953
CCOC(=O)C[C@H]1[C@H](OC(=O)c2cc3ccccc3oc2=O)[C@@H](NC(=O)C2CCCCC2)c2cc(OCCCO)ccc2N1C(=O)c1ccc2ccccc2n1,1.06,0.152 (inactive),0.802 (inactive),1.29 (inactive),1.17,-0.865 (inactive),-0.124,0.87,1.02,-0.154
C=CCC(OC(C)=O)[C@@H]1[C@@H](N(Cc2cccc3ccccc23)C(=O)Cc2ccc(F)cc2)c2cc(OCCCO)ccc2N1C(=O)Cc1ccc2ccccc2c1 (stereo not given in full),0.204,-0.167 (inactive),1.1 (inactive),-0.276 (inactive),0.594,0.348 (inactive),-0.0197,-0.594,-0.0809,-0.121
O=C1c2ccccc2[C@](Cc2ccccc2I)(C(=O)NCC(F)(F)F)[C@H](c2ccc(CO)cc2)N1Cc1ccccc1C(F)(F)F,1.34,0.129 (inactive),-1.15 (inactive),-1.32 (inactive),2.54,0.098 (inactive),-0.366,-0.11,1.02,0.0443
C[C@H]1COC(=O)[C@@H]2CCCN2C(=O)[C@@H](C)COC(=O)[C@@H]2CCCN2C1=O,-0.8,-0.173 (inactive),-0.649 (inactive),-1.65 (inactive),-0.863,0.493 (inactive),-0.175,0.381,-0.493,-0.071
C#CCCCON=C1C[C@@H](O)[C@@H](O)[C@@H]2[C@@H]3C(=O)N(Cc4ccc5c(c4)OCO5)C(=O)[C@@H]3CC[C@H]12,1.01,-0.216 (inactive),0.518 (inactive),-0.257 (inactive),2.79,0.523 (inactive),-0.0835,1.66,0.513,-0.02
CC(C)[Si]1(C(C)C)OCc2cc(C3CC3)nc(-c3ccccc3)c21,0.168,-0.604 (inactive),-3.7 (inactive),-1.39 (inactive),-0.431,2.13 (inactive),-0.142,-0.246,-0.802,-0.216
CC(C)(C)OC(=O)CC[C@@]1(C(=O)NCc2ccccc2)N=C(c2ccc(OCCCO)cc2)O[C@@H]1c1ccccc1,1.55,-5.26 (inactive),-1.2 (inactive),0.264 (inactive),3.54,1.46 (inactive),0.0717,-0.0633,1.1,0.045
COc1ccc(C(O)C2C=CC3C(=O)N(C)C(=O)C3N2N2CCCCC2)cc1OCc1ccccc1 (stereo not given),0.922,0.371 (inactive),-0.0814 (inactive),1.01 (inactive),2.73,-1.23 (inactive),0.491,-0.171,1.12,0.0787
CO[C@H]1COC(=O)[C@H](C)NC(=O)CC=C[C@@H](C)[C@H](NS(=O)(=O)c2ccc(C)cc2)COC(=O)CC=C[C@@H]1C,0.0763,-0.733 (inactive),-0.635 (inactive),-1.1 (inactive),-0.876,0.119 (inactive),-0.186,0.678,-0.734,-0.119
COc1ccc([Si](C)(C)[C@@H]2[C@@H](CCO)O[C@]3(C(=O)N(Cc4ccc(NC(=O)[C@H](C)O)cc4)c4ccccc43)[C@H]2C)cc1,1.47,3.17 (inactive),-1.06 (inactive),14.8 (active),2.42,1.78 (inactive),0.12,0.123,0.62,-0.102
CC(=O)Nc1ccc([C@H]2[C@H](C)CC[C@H]3C(=O)N4[C@@H](CC[C@@H](C)[C@@H]4c4ccc(NC(C)=O)cc4)C(=O)N32)cc1,1.53,0.817 (inactive),-0.789 (inactive),-0.145 (inactive),1.63,0.987 (inactive),-0.185,0.651,0.897,0.107
CO[C@H]1COC(=O)[C@@H](Cc2ccccc2)NC(=O)[C@@H](C)COC(=O)CC=C[C@@H]1C,0.633,-0.236 (inactive),-0.669 (inactive),-0.555 (inactive),-1.09,0.395 (inactive),-0.202,1.48,0.269,-0.096
C=CCC1=C[C@H]2[C@H]([C@@H]3C=C[C@]2(CC=C)C(=O)[C@]32CO2)[C@@]2(CO2)C1=O,0.388,0.683 (inactive),-21.2 (active),-4.1 (inactive),0.756,2.54 (inactive),0.233,1.65,0.183,0.148
